# A number with no mark means an inactive call. The source made the active and inactive calls.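 How the source made its calls, unless noted: active means mean inhibition above 46.5%, the solvent-only control mean plus 3 SD; inactive means the rest.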
# Assays:
# [1] = system: transactivating tegument protein VP16 (Human herpesvirus 1); experiment: compounds suppressing VP16-driven luciferase signal – cell-based, luminescence, single concentration, counter-screen for SRC2 inhibitor project (AID 652007; in the data active means inhibition above about 36%); settings: cell-based VP16 transactivation luciferase reporter, at 8.9 µM, stronger effect = higher value
# [2] = molecular target: Nuclear receptor coactivator 2 (Homo sapiens) (UniProt Q15596); experiment: inhibition of GAL4-SRC2 driven luciferase expression – cell-based, luminescence, HEK293, triplicate, confirmation (AID 652008); settings: HEK293 GAL4-SRC2 luciferase reporter, at 8.9 µM, stronger effect = higher value;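 further: 0% = DMSO-treated cells and 100% = Gossypol at 36 µM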
# Chain of Nuclear receptor coactivator 2 (Homo sapiens) (Q15596 whole entry, looked up, the tested form may be a part): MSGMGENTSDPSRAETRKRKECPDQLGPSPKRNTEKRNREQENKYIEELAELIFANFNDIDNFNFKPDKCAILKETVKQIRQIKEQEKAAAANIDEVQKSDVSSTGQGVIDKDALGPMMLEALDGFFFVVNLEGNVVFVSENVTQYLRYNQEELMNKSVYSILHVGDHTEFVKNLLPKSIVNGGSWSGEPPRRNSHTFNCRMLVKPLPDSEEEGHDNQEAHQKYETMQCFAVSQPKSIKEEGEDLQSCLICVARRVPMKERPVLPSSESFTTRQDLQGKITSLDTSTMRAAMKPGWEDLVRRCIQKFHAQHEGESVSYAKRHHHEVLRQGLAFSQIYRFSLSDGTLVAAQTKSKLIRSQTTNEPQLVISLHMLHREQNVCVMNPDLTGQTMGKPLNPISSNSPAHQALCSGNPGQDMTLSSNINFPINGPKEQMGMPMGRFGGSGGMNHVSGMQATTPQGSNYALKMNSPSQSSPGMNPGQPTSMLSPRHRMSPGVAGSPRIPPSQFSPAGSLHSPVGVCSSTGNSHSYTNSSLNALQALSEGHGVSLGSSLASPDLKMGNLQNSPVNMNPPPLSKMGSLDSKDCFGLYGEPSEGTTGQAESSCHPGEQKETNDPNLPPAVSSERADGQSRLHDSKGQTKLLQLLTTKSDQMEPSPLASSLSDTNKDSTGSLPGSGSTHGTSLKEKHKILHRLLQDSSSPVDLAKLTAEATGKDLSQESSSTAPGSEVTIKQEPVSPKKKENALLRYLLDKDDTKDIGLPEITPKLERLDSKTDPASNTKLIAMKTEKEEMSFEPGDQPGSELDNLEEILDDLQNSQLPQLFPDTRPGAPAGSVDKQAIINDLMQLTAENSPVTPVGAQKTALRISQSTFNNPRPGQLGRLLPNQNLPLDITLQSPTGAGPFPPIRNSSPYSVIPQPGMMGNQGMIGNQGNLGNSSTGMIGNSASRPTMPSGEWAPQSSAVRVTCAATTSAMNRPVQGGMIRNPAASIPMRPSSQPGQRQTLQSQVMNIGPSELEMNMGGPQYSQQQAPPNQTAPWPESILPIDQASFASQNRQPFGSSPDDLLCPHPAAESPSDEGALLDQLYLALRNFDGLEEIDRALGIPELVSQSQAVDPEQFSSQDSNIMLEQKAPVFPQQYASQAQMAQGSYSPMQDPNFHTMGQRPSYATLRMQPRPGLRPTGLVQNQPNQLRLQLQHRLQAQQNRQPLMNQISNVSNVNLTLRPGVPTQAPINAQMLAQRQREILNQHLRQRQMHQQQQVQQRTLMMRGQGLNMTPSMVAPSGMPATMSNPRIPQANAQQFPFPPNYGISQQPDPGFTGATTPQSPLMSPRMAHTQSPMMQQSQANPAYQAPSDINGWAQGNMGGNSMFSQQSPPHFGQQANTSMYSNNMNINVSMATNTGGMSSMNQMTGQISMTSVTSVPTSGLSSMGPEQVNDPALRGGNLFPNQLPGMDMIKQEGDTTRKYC
SMILES,inhibition [1],inhibition [2]
Cc1ccc(C(C)C)c(OCc2ccc(C(=O)N/N=C/c3ccc(C(=O)O)cc3)cc2)c1,-13.2%,41.4%
Cc1cccc(NS(=O)(=O)c2ccc(C)c(C(=O)NC3CCN(Cc4ccccc4)CC3)c2)c1,8.2%,6.89%
Cc1ccc(NC(=O)C2CCC(C(C)(C)C)CC2)cc1S(=O)(=O)N1CCOCC1 (stereo unspecified),3.84%,12.3%
COc1ccc(CN2CCN(Cc3ccc(C(F)(F)F)cc3)CC2)cc1,10.7%,22.6%
COc1ccc(S(=O)(=O)n2ccc(-c3ccc(OCCN(C)c4ccccn4)cc3)n2)cc1,3.56%,30.2%
CC(C)C[C@@H]1COc2cc(Br)ccc2S(=O)(=O)N1Cc1cn(CCC2OCCCO2)nn1,-3.85%,3.37%
Cc1cc(C2=NNC(=NC3CC3)SC2)c(C)n1-c1ccccc1,83.2% (active),96.4% (active)
COc1ccc(OCC(=O)Nc2ccc3c(c2)C(=O)NC3=O)cc1,-1.89%,-9.88%
CCOC(=O)c1c(NC(=O)/C=C/C(=O)O)sc(C)c1-c1ccc(C(C)(C)C)cc1,32.9%,17.2%
Cc1ccc(C(=O)O/N=C(\N)c2ccccn2)cc1,-66.4%,-57%
CC(=O)N1/C(=C/c2ccc(N(C)C)cc2)C(=O)c2ccccc21,13.3%,72.6% (active)
CCOC(=O)c1c(C)nn(-c2ccc(NC(=O)c3c(C)noc3C)cc2)c1C,11.6%,52.8% (active)
Cc1ccc(CN2CCC(C(=O)Nc3ccc(Oc4cccnc4)cc3)CC2)cc1,7.59%,-0.58%
O=c1cc(-c2ccc(O)cc2)oc2ccc3ccccc3c12,5.39%,50.8% (active)
COc1ccc(CNC(=O)COC(=O)/C=C/c2cccc(Br)c2)cc1OC,-0.64%,-19.4%
CCOC(=O)C1(Cc2ccc(Cl)cc2)CCN(C(C)Cc2ccc(O)c(OC)c2)CC1 (stereo unspecified),15.9%,30.1%
CC(C)N(Cc1ccccc1)C(=S)NCc1ccccc1,-3.69%,-6.45%

SMILES,inhibition [1],inhibition [2]
CC12CCC(=O)C=C1CCC1C2CCC2(C)C(c3csc(N)n3)CCC12 (stereo unspecified),10.2%,24.6%
CC(C)(C)c1ccc(Cn2c(=O)cnc3ccccc32)cc1,22.6%,56.7% (active)
CC1(C(=O)NS(=O)(=O)Cc2ccccc2C(F)(F)F)CCN1C(=O)c1ccco1 (stereo unspecified),0.06%,-19.7%
Cc1ccc(C(=O)Nc2ncc([N+](=O)[O-])s2)cc1,-7.15%,57.7% (active)
CC/C=C\[C@H](O)[C@H](O)C1=C(C)C(=O)[C@]2(O1)C(=O)N[C@@](OC)(C(=O)c1ccccc1)C2O (stereo partly specified),-28.1%,-3.87%
O=S(=O)(c1cccc2cnccc12)N1CCNCC1,5.01%,48.1% (active)
CCOc1ccc2oc(C(=O)NCc3ccccc3CN3CCCC3)c(C)c2c1,-10.5%,-12.9%
O=C(COC(=O)CCN1C(=O)/C(=C\C=C\c2ccccc2)SC1=S)Nc1ccc(Br)cc1,38.2% (active),74.3% (active)
O=C1C=CC2C3C(=O)N(c4ccccc4)C(=O)C3C1N2Cc1ccccc1 (stereo unspecified),30.5%,65.9% (active)
COc1ccc(NC(=O)COc2coc(CN3CCN(c4ccccc4)CC3)cc2=O)cc1,-6.47%,-1.96%
CC(=O)Nc1nc(-c2ccc3c(c2)CCN3C(=O)C2CC2)c(C)s1,13.2%,49.3% (active)
O=C(CCCCl)NC(=S)Nc1cc(C(F)(F)F)ccc1N1CCOCC1,-12.4%,-9.88%
O=C(COC(=O)CCCOc1ccc(Cl)cc1Cl)NCc1ccccc1,0.2%,15.4%
C=CCc1cccc2cc(C(=O)Nc3ccc(CC(=O)O)cc3)c(=O)oc12,12%,25.6%
Cc1ccc(C)c(-c2nc3cc(N)ccc3o2)c1,36.8% (active),55% (active)
Cc1ccc(/C=C2\SC(=S)N(CCCC(=O)Nc3ccccc3C(=O)O)C2=O)cc1,40% (active),59.4% (active)

# Source: PubChem BioAssay
